The source of these data is publication PMC7862700, “An all-to-all approach to the identification of sequence-specific readers for epigenetic DNA modifications on cytosine”.

Holding throughout (experiment): DAPPL (digital affinity profiling via proximity ligation, sequencing); 10 mM Tris-HCl pH 7.5, 50 mM NaCl, 1 mM DTT, 4% glycerol, room temperature, 30 min; GST-TFs on glutathione beads, 16-mer random dsDNA library, 0.1% formaldehyde crosslink after washing; high values mean tight binding
Test [1] concerns the target T1, FLI1 (Homo sapiens, UniProt Q01543 1-452).
T1 sequence: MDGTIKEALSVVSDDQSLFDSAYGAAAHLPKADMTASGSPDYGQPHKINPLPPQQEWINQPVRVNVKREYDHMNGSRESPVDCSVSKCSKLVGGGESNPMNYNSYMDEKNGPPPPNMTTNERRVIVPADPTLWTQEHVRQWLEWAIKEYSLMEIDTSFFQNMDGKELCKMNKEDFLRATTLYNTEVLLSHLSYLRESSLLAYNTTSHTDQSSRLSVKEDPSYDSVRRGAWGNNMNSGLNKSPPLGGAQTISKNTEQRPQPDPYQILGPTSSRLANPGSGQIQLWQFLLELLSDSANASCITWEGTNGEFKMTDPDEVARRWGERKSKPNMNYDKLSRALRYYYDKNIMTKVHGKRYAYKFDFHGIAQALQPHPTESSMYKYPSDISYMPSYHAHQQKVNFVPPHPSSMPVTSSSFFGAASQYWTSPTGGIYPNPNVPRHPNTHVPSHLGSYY
The conditions noted are these: protein: recombinant; tags: N-terminal GST; dsDNA, one strand shown. Put shortly: (§1)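 Pools were built from human transcription factors expressed in yeast as GST fusions, captured on glutathione beads and DNA-barcoded, along with a tag-only sample. Incubation with 200 nmole of a 16-mer random double-stranded DNA library lasted 30 min at room temperature in Tris/NaCl/DTT/glycerol buffer, and was followed by washing, 0.1% formaldehyde crosslinking, proximity ligation, PCR amplification and Illumina NextSeq500 sequencing. Binding signal is the quotient of each hexamer's read frequency for a factor and its frequency for the tag-only sample.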

The target of test [2] is T2, ELK1 (Homo sapiens, UniProt P19419 1-428).
T2 sequence: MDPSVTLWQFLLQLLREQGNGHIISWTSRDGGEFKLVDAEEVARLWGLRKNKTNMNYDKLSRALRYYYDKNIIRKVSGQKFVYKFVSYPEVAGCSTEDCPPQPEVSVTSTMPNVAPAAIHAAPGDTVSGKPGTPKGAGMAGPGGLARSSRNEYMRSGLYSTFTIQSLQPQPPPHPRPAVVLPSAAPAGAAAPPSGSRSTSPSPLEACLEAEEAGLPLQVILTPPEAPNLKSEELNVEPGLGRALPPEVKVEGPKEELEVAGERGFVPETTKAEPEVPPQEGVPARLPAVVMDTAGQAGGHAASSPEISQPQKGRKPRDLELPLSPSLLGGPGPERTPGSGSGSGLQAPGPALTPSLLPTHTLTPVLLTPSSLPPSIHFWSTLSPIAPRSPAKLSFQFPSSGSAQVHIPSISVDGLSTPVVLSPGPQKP
The conditions noted are these: protein: recombinant; tags: N-terminal GST; dsDNA, one strand shown. Put shortly: as §1

The target of test [3] is T3, GABPA (Homo sapiens, UniProt Q06546 1-454).
T3 sequence: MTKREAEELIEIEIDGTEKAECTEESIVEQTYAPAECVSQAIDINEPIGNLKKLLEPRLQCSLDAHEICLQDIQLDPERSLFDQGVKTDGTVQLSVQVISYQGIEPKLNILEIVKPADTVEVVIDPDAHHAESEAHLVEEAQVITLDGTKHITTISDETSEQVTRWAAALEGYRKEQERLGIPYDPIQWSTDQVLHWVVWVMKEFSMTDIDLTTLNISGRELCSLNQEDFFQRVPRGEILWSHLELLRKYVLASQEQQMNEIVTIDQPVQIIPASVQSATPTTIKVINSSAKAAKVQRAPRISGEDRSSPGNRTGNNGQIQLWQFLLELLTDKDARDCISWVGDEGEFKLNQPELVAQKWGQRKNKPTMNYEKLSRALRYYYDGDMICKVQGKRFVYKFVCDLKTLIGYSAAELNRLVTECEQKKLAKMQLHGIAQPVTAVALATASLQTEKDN
The conditions noted are these: protein: recombinant; tags: N-terminal GST; dsDNA, one strand shown. Put shortly:
as §1

Test [4] has as its target T4, ERG (Homo sapiens, UniProt P11308 1-479).
T4 sequence: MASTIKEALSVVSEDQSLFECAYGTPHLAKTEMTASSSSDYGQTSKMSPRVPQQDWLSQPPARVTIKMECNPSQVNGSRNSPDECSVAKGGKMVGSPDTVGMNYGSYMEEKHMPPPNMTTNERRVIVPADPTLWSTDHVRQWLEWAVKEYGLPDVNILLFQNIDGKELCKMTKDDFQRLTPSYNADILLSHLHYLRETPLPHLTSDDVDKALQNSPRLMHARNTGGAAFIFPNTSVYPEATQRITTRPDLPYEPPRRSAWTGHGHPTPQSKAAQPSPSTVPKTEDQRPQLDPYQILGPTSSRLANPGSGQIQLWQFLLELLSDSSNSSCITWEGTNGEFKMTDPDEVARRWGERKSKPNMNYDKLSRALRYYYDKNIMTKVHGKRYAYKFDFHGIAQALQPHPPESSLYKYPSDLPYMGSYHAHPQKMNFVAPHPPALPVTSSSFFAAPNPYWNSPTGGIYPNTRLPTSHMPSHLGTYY
To be noted: protein: recombinant; tags: N-terminal GST; dsDNA, one strand shown. Put shortly:
as §1

For test [5], the target named is ELF1 (Homo sapiens, UniProt P32519 1-619). To be noted: protein: recombinant; tags: N-terminal GST; dsDNA, one strand shown. Put shortly:
as §1

Test [6] concerns the target T5, EHF (Homo sapiens, UniProt Q9NZC4 1-300).
T5 sequence: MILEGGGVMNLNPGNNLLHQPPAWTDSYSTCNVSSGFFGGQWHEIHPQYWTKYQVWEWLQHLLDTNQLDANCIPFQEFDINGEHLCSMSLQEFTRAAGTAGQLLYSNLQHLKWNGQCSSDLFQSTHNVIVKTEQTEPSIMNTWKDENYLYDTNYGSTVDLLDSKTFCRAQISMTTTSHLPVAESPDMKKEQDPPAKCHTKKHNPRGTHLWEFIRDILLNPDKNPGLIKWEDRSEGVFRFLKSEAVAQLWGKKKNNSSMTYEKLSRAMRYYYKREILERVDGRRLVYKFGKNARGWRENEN
The conditions noted are these: protein: recombinant; tags: N-terminal GST; dsDNA, one strand shown. Put shortly:
as §1

For test [7], the target named is SPI1 (Homo sapiens, UniProt P17947 1-270). To be noted: protein: recombinant; tags: N-terminal GST; dsDNA, one strand shown. Put shortly:
as §1

For test [8], the target named is SPIB (Homo sapiens, UniProt Q01892 1-262). To be noted: protein: recombinant; tags: N-terminal GST; dsDNA, one strand shown. Put shortly: as §1
SPIB, sequence (Q01892 whole entry): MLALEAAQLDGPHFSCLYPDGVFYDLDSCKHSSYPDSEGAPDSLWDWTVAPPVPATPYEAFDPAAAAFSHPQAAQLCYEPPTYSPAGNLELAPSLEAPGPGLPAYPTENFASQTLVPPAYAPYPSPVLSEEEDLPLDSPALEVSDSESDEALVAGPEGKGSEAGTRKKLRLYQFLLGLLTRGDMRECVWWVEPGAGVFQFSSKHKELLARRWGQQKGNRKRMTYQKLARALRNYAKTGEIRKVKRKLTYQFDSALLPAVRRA
The target of test [9] is T6, ELK3 (Homo sapiens, UniProt P41970 1-407).
T6 sequence: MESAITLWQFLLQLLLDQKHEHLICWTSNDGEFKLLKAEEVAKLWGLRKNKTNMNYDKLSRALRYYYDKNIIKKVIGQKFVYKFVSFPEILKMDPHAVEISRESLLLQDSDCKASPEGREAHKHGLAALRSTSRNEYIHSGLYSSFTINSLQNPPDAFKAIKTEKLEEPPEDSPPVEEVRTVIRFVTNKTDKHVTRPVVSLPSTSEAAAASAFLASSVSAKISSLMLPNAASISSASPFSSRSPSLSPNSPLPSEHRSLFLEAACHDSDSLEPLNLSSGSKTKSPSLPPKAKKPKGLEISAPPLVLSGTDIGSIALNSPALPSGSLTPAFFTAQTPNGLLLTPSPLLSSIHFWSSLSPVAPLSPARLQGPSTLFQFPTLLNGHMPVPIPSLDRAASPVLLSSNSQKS
To be noted: protein: recombinant; tags: N-terminal GST; dsDNA, one strand shown. Put shortly: as §1

Test [10] deals with T7, FEV (Homo sapiens, UniProt Q99581 1-238).
T7 sequence: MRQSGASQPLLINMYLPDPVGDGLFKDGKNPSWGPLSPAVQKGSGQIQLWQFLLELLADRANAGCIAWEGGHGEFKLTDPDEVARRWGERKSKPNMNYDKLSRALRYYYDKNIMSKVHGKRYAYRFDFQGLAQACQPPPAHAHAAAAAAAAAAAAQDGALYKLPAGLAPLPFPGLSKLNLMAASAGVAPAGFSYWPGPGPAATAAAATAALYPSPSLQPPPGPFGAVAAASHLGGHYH
To be noted: protein: recombinant; tags: N-terminal GST; dsDNA, one strand shown. Put shortly: as §1

Test [11] deals with ETV5 (Homo sapiens, UniProt P41161 1-510). To be noted: protein: recombinant; tags: N-terminal GST; dsDNA, one strand shown. Put shortly: as §1
ETV5, sequence (P41161 whole entry): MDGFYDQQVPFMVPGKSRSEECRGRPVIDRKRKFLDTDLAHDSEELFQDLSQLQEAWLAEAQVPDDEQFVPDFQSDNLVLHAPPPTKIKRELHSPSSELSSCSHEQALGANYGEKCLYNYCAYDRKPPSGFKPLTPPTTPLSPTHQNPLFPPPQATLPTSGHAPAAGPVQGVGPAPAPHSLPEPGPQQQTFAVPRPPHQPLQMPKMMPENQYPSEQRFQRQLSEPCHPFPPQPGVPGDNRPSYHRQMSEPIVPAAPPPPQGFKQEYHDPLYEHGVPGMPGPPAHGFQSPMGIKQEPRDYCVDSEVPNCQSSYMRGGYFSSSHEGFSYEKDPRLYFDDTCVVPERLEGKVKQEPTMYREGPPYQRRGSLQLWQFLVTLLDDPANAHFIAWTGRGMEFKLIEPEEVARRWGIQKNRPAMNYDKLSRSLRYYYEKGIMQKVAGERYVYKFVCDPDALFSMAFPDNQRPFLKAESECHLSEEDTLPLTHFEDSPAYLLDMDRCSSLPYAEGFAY
Test [12] deals with HSF1 (Homo sapiens, UniProt Q00613 1-529). The conditions noted are these: protein: recombinant; tags: N-terminal GST; chain copies: 3; dsDNA, one strand shown. Put shortly: as §1
HSF1, sequence (Q00613 whole entry): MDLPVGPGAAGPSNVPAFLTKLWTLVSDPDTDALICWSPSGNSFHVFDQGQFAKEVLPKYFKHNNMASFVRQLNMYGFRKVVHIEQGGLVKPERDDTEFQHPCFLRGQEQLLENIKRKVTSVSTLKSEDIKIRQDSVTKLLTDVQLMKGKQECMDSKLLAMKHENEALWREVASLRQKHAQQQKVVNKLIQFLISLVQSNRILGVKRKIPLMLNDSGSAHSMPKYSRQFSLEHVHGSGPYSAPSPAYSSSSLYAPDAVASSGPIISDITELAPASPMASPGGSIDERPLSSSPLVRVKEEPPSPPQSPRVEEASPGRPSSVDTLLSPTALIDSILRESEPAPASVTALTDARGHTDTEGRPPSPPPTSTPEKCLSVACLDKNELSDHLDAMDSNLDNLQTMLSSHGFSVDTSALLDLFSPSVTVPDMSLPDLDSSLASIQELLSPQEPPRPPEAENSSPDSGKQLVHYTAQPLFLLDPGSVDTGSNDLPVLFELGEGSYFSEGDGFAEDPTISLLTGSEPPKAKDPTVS
In test [13] the target is T8, SPIC (Homo sapiens, UniProt Q8N5J4 1-248).
T8 sequence: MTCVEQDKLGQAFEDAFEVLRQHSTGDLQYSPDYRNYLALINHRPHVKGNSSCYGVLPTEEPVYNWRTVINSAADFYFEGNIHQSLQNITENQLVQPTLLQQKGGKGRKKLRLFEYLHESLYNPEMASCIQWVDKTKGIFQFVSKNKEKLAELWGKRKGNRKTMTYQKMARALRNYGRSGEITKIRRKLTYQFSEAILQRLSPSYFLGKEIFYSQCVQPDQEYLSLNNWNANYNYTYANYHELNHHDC
To be noted: protein: recombinant; tags: N-terminal GST; dsDNA, one strand shown. Put shortly: as §1

The target in test [14] is ELF4 (Homo sapiens, UniProt Q99607 1-663). The conditions noted are these: protein: recombinant; tags: N-terminal GST; dsDNA, one strand shown. Put shortly:
as §1

Test [15] addresses T9, ELK4 (Homo sapiens, UniProt P28324-2 1-405).
T9 sequence: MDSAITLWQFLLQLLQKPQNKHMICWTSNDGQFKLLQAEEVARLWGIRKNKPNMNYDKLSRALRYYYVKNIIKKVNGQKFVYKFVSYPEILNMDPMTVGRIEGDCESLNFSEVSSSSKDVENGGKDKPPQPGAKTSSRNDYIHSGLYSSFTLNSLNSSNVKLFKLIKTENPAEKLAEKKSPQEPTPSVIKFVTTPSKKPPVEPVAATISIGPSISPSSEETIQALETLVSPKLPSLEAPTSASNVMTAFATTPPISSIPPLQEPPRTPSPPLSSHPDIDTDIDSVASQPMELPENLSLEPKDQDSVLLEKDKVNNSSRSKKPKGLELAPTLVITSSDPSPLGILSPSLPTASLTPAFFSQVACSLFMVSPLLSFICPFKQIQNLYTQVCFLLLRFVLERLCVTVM
To be noted: protein: recombinant; tags: N-terminal GST; dsDNA, one strand shown. Put shortly: as §1

Test [16] has as its target T10, ETV2 (Homo sapiens, UniProt O00321 1-342).
T10 sequence: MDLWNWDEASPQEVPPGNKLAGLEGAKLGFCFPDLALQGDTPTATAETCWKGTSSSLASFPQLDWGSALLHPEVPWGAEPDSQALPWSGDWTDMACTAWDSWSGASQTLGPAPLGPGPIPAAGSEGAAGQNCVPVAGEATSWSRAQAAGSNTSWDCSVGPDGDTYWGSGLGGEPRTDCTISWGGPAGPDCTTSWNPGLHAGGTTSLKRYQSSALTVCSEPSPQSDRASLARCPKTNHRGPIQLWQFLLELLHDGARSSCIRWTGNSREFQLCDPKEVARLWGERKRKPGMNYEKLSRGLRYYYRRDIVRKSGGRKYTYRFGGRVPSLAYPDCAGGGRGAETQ
To be noted: protein: recombinant; tags: N-terminal GST; dsDNA, one strand shown. Put shortly: as §1

Test [17] addresses T11, ELF3 (Homo sapiens, UniProt P78545 1-371).
T11 sequence: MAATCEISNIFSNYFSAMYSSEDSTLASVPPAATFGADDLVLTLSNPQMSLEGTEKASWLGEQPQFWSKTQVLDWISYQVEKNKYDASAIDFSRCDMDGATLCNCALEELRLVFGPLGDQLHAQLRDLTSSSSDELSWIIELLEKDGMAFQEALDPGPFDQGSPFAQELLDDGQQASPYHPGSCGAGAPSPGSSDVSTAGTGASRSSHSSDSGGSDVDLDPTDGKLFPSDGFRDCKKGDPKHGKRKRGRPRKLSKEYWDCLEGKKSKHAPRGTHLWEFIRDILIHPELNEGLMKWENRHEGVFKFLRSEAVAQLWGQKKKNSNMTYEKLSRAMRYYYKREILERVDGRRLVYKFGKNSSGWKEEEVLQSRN
To be noted: protein: recombinant; tags: N-terminal GST; dsDNA, one strand shown. Put shortly: as §1

Test [18] deals with CRX (Homo sapiens, UniProt O43186 1-299). To be noted: protein: recombinant; tags: N-terminal GST; dsDNA, one strand shown. Put shortly: as §1
CRX, sequence (O43186 whole entry): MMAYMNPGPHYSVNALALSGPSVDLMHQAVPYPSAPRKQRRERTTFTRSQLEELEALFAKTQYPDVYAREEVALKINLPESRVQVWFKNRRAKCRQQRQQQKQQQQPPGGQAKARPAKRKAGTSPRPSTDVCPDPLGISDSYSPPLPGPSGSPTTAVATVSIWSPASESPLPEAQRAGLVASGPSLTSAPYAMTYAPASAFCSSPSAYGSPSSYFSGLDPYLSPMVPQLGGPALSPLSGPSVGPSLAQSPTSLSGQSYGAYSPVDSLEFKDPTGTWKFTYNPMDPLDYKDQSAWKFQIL
Test [19] deals with ETV1 (Homo sapiens, UniProt P50549 1-477). The conditions noted are these: protein: recombinant; tags: N-terminal GST; dsDNA, one strand shown. Put shortly:
as §1

ELF1, sequence (P32519 whole entry): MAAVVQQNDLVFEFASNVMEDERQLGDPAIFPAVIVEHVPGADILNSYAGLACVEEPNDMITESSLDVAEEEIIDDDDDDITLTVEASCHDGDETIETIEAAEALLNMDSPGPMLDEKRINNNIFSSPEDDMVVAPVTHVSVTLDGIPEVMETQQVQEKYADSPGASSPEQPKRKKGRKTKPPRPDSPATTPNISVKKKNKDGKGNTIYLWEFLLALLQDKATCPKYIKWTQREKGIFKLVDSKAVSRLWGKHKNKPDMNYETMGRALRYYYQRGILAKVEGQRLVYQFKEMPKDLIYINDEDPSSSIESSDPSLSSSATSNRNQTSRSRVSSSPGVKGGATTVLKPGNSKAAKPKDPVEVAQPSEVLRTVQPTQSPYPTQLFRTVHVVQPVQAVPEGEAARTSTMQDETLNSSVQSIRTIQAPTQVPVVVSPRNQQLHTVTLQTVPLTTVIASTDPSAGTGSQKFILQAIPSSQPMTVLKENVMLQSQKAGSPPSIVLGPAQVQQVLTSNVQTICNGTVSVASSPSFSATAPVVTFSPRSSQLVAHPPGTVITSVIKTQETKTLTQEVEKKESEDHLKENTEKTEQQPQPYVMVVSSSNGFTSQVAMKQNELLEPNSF
ELF4, sequence (Q99607 whole entry): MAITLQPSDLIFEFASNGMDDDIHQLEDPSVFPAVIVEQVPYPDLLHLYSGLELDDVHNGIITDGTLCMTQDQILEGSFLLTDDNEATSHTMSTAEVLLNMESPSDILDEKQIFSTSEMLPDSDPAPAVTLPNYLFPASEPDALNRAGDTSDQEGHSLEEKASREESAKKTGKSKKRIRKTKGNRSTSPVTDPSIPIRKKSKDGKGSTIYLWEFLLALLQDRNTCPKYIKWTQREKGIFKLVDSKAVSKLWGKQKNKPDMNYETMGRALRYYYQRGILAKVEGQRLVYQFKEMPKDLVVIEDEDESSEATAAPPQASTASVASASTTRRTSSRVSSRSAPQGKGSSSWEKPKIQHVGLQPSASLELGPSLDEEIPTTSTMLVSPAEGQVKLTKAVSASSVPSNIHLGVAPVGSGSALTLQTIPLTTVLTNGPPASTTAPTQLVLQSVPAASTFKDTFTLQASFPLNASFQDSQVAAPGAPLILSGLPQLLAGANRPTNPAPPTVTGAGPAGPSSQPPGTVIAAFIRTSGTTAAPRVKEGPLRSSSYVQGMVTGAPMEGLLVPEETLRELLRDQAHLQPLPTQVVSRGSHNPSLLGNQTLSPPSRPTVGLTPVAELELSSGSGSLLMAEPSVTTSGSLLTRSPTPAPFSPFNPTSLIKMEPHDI
ETV1, sequence (P50549 whole entry): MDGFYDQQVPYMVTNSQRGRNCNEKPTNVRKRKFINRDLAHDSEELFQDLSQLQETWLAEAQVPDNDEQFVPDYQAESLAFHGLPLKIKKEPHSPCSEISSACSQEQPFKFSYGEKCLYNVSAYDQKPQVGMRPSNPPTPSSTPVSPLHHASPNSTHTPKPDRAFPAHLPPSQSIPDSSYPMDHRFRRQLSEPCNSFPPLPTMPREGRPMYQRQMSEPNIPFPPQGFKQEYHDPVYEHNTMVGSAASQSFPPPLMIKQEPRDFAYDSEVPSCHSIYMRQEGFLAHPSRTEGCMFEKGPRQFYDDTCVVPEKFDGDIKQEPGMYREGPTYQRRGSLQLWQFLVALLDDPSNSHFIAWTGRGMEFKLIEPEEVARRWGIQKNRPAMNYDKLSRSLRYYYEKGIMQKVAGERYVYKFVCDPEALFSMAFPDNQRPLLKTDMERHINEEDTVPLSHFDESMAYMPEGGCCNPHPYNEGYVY

Regarding TCTGGG, the binding signal in test [1] is 1.1 fold enrichment (6-mer frequency, TF over GST control); in test [2], 1.06 fold enrichment (6-mer frequency, TF over GST control); in [3], 1.06 fold enrichment (6-mer frequency, TF over GST control); in test [4], 1.04 fold enrichment (6-mer frequency, TF over GST control); in test [5], 1.18 fold enrichment (6-mer frequency, TF over GST control); in test [6], 1.09 fold enrichment (6-mer frequency, TF over GST control). Moreover, the binding signal in test [7] was 1.12 fold enrichment (6-mer frequency, TF over GST control); in test [8] it was 1.02 fold enrichment (6-mer frequency, TF over GST control); in [9], 1.28 fold enrichment (6-mer frequency, TF over GST control); in test [10], 1.13 fold enrichment (6-mer frequency, TF over GST control); in test [11], 1.13 fold enrichment (6-mer frequency, TF over GST control); in [12] it was 1.4 fold enrichment (6-mer frequency, TF over GST control). The binding signal in [13] was 1.11 fold enrichment (6-mer frequency, TF over GST control); in [14], 1.08 fold enrichment (6-mer frequency, TF over GST control); in test [15], 1.22 fold enrichment (6-mer frequency, TF over GST control); in [16] it was 1.19 fold enrichment (6-mer frequency, TF over GST control); in test [17], 1.12 fold enrichment (6-mer frequency, TF over GST control); in [18], 1.1 fold enrichment (6-mer frequency, TF over GST control). For the same sequence, the binding signal in [19] was 1.04 fold enrichment (6-mer frequency, TF over GST control).
